Results from ChEMBL document CHEMBL3988442, “University of Dundee, Small-Polar-MMV Screening Library” (2021).
For some of these results: Results with a measured potency or affinity are listed apart.

Key:
Parameters in all cases: scale not given: direction of the effect not stated beside the values
[1] = target: Protein translocase subunit SecA (Escherichia coli (strain K12)) (UniProt P10408); test: Assay to Identify E. coli SecA ATPase Inhibitors; type: functional; details: 30 µM
[2] = target: T1, Ubiquitin-activating enzyme e1, putative (Leishmania donovani (strain BPK282A1)) (UniProt E9BSI1); test: Leishmania donovani Ubiquitin Activating Enzyme (LdE1); type: functional; details: 30 µM
T1 sequence (whole entry): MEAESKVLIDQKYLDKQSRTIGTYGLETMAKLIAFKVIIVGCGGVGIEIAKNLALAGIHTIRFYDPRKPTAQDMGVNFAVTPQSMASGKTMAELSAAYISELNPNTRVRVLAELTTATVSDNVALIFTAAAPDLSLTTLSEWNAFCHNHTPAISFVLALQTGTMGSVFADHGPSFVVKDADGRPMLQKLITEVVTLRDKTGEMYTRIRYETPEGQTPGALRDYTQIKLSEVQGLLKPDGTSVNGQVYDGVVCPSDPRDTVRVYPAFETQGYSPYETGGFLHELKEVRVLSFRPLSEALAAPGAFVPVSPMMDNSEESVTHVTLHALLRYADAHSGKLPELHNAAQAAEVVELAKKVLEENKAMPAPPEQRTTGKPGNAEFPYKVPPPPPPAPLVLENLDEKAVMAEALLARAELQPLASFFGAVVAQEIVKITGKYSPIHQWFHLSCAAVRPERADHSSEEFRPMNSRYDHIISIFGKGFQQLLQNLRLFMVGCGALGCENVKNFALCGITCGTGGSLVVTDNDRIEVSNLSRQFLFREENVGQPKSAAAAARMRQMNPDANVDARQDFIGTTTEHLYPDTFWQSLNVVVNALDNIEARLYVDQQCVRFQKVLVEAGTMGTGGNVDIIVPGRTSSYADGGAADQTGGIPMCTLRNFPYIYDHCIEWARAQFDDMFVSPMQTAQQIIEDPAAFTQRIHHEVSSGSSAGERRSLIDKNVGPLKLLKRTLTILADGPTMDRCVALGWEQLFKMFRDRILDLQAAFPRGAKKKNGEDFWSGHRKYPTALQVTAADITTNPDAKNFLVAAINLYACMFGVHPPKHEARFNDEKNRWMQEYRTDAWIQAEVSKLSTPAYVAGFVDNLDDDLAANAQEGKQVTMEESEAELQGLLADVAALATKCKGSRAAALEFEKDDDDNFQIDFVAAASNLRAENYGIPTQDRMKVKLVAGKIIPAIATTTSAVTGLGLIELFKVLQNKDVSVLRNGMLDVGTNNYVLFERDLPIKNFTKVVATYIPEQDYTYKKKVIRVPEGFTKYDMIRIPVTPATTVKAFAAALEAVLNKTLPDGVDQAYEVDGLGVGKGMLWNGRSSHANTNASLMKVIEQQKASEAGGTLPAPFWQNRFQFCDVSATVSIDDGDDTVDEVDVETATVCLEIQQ

[3] = target: AMP-activated protein kinase, AMPK (Homo sapiens) (UniProt P54646+O43741+P54619+Q9UGJ0+Q9Y478+Q13131+Q9UGI9); test: AMP-dependent Kinase enzyme assay. An in vitro enzyme assay that detects ADP turnover that is directly proportional to AMPK activity. This uses naive AMPK that is activated during the assay with MK-8722; type: functional; details: 30 µM
[4] = target: Sialic acid-binding Ig-like lectin 9 (Homo sapiens) (UniProt Q9Y336); test: Hs-Siglec9 ALPHAscreen SOP 20170721; details: 10 µM
Trypanosoma cruzi = test: Trypanosoma cruzi phosphomannomutase and mannose-1-phosphate guanylyltransferase assay; type: functional; details: 10 µM
[5] = target: T2, Arginase-2, mitochondrial (Homo sapiens) (UniProt P78540); test: in vitro enzyme assay to detect the production of urea directly proportional to the activity of Arginase II; type: functional; details: 33.3 µM; further: in the data most compounds retested in dose-response had high values
T2 sequence (whole entry): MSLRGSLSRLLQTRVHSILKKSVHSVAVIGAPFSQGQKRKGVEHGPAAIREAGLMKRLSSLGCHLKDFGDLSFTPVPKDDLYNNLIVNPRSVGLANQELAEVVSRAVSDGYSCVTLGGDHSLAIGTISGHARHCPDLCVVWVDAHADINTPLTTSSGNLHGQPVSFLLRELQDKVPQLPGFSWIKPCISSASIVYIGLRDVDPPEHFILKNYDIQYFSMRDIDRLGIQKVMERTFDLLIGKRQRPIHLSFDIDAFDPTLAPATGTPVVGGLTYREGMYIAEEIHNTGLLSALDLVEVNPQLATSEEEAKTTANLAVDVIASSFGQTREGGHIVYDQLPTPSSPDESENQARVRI

[6] = target: T3, Proteasome subunit beta (Trypanosoma cruzi) (UniProt O96673); test: Trypanosoma cruzi proteasome chymotrypsin-like activity (TcProtChymo) assay.; further: in the data most compounds retested in dose-response had high values; type: functional; details: 9.37 µM
T3 sequence (whole entry): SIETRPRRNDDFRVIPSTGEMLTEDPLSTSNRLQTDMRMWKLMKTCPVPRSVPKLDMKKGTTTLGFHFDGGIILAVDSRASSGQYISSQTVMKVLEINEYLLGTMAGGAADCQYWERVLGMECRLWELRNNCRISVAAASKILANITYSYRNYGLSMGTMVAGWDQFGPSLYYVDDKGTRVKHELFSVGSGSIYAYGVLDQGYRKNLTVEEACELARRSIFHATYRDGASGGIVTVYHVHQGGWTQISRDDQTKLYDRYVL

Homo sapiens = species on record: Homo sapiens; test: To identify inhibition of the IFN signalling (Jak-Stat) pathway via expression of an eGFP reporter gene under the control of an IFN-stimulated response element (ISRE) containing MxA promoter.; type: functional; details: 30 µM
[7] = target: T4, Tyrosyl-tRNA synthetase, putative (Trypanosoma cruzi (strain CL Brener)) (UniProt Q4DSP6); test: Trypanosoma cruzi tyrosyl tRNA synthetase (TcYRS) _High Tyrosine SOP; type: functional; details: 30 µM; further: in the data most compounds retested in dose-response had high values
T4 sequence (whole entry): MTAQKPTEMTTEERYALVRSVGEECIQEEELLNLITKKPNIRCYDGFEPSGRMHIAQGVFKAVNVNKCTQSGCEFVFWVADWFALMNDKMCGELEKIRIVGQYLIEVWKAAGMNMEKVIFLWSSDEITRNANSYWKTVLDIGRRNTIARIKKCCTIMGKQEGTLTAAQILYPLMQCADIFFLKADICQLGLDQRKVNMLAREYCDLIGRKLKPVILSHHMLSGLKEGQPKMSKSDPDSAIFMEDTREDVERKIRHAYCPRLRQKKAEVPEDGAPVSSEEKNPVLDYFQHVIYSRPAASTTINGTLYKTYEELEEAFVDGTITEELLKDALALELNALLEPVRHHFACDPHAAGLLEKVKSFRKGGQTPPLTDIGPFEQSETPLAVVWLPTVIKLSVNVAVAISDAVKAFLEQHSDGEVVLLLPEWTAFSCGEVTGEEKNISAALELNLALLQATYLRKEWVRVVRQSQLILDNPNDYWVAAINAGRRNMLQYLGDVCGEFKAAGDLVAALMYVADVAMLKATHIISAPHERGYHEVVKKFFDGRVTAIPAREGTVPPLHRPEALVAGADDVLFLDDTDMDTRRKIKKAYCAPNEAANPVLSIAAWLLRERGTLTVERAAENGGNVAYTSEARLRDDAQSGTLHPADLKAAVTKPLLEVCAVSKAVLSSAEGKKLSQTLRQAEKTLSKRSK

[8] = target: T4, Tyrosyl-tRNA synthetase, putative (Trypanosoma cruzi (strain CL Brener)); test: Trypanosoma cruzi tyrosyl tRNA synthetase (TcYRS) SOP; type: functional; details: 30 µM
[9] = target: Chromo domain-containing protein 1 (Saccharomyces cerevisiae (strain ATCC 204508 / S288c) (Baker's yeast)) (UniProt P32657); test: ScCHD-1 Enzyme Inhibition Assay; type: functional; details: 30 µM; further: in the data most compounds retested in dose-response had high values
Sequence of Chromo domain-containing protein 1 (Saccharomyces cerevisiae (strain ATCC 204508 / S288c) (Baker's yeast)) (P32657 whole entry, the tested form may be a part): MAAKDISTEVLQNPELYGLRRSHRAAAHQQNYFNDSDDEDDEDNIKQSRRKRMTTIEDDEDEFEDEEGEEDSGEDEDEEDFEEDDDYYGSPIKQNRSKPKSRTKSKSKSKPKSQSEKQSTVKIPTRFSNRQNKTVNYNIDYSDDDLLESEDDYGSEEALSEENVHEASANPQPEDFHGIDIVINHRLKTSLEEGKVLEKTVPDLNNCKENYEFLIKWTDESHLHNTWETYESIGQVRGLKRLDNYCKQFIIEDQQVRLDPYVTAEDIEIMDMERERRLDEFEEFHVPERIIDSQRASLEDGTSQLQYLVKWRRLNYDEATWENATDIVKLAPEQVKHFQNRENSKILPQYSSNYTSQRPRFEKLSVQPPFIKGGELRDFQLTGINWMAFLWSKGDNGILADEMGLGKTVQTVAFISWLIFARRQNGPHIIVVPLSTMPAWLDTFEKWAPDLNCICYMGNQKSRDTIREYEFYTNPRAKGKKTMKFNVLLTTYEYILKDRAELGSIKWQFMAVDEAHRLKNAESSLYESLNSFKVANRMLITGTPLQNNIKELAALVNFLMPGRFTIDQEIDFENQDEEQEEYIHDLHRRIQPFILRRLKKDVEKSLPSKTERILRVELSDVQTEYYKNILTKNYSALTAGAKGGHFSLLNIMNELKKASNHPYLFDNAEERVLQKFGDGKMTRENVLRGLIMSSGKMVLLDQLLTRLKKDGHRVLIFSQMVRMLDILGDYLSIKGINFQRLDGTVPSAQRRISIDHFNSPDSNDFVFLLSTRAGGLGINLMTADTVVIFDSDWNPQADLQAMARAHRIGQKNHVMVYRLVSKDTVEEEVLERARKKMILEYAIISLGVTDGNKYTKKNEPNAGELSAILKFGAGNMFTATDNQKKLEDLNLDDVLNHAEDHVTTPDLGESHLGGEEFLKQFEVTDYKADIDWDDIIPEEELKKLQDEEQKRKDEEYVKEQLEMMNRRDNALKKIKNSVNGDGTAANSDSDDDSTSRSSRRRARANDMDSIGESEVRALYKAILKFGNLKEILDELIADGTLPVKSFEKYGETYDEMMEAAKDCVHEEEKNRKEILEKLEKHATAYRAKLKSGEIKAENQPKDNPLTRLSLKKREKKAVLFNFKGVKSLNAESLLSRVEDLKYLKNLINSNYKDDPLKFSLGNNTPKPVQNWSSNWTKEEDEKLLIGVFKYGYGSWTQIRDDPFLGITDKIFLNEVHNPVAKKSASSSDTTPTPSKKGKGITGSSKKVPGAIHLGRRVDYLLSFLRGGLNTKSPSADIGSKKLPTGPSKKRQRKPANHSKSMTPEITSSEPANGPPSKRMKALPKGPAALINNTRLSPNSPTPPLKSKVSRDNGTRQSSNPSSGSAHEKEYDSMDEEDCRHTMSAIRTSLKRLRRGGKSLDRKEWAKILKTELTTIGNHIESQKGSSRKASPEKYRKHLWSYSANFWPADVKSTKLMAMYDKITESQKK

Sequence of Sialic acid-binding Ig-like lectin 9 (Homo sapiens) (Q9Y336 whole entry): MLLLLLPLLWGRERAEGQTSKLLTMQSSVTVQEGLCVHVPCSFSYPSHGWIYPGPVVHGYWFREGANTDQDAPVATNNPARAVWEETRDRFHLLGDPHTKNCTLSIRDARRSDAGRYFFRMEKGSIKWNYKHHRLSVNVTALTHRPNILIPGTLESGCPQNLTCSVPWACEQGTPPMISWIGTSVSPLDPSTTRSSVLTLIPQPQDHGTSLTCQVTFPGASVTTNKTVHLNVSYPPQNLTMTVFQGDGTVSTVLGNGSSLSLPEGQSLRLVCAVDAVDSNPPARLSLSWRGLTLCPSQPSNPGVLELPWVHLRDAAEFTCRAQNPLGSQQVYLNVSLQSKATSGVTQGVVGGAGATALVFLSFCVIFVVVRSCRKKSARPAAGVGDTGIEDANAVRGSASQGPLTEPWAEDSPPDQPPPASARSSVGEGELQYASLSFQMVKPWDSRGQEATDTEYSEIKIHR
Sequence of Protein translocase subunit SecA (Escherichia coli (strain K12)) (P10408 whole entry): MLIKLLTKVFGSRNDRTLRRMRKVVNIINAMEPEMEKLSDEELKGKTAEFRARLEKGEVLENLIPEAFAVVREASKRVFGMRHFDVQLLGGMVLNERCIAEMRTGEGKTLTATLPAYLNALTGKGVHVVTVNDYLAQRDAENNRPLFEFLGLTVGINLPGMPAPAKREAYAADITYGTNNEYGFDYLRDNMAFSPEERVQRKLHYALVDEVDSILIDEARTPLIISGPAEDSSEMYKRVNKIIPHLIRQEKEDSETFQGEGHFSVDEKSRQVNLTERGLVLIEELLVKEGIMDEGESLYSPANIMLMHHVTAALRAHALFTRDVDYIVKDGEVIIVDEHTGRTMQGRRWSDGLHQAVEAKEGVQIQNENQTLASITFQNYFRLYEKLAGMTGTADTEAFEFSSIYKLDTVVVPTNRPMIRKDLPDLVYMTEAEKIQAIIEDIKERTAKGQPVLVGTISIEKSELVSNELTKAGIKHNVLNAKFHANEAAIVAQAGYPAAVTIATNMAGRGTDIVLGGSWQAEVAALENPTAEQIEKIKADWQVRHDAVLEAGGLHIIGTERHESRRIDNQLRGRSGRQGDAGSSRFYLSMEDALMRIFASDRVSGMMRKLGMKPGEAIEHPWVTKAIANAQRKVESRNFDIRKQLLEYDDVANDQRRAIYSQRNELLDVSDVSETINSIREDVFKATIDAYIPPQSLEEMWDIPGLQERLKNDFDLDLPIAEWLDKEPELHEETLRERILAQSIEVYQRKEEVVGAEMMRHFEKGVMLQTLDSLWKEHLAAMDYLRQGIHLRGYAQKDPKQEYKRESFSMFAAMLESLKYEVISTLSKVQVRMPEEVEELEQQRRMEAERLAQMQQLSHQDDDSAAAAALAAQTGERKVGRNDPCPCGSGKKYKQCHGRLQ

Structure (SMILES)	Percent Effect [1] [%]	Percent Effect [2] [%]	Percent Effect [3] [%]	Percent Effect [4] [%]	Percent Effect (Trypanosoma cruzi) [%]	Percent Effect [5] [%]	Percent Effect [6] [%]	Percent Effect (Homo sapiens) [%]	Percent Effect [7] [%]	Percent Effect [8] [%]	Percent Effect [9] [%]
CN1CCOC(CNCCc2ccccn2)C1 (stereo unspecified)	-2.22	20.2	-8.39	-6.71	-3.31	5.7	5.32	16.5	8.37	16.5	-2.67
CCc1nc(CN2CCCC(NCc3ccc(C(N)=O)cc3)C2)no1 (stereo unspecified)	-4.14	2.53	-1.56	9.52	2.93	1.14	-0.246	12.3	-0.493	1.27	-2.88
Cn1cc(C2COC3(CCN(C(=O)c4ccc(F)cc4)CC3)C2)cn1 (stereo unspecified)	-3.35	8.11	6.34	-3.51	-2.25	7.33	19.9	-15	2.16	17.9	2.2
CN(Cc1ccccn1)C1COC2(CCN(Cc3cccnc3)CC2)C1 (stereo unspecified)	-2.78	16	-2.32	-9.58	4.72	49.2	12.1	17.1	5.32	16.7	-7.71
O=C(c1ccc[nH]1)N1C[C@H]2CC[C@@H]1CN(c1ncccn1)C2	-5.19	5.2	7.19	11.1	2.26	-9.65	6.49	-14.3	6.45	13.6	-0.0272
CC(=O)N1CCCC1c1nccc(C)n1 (stereo unspecified)	-4.82	8	9.75	7.48	-0.984	3.5	4.67	3.01	3.19	11.5	-1.52
CCOC(=O)[C@]12CCCN(Cc3nccs3)C[C@H]1CN(C(C)=O)C2	-1.26	5.2	-1.96	-4.79	-9.17	-0.645	15.7	7.39	0	6.41	-6.7
Cc1ccc(C(=O)N2C[C@@H]3OCCN(CCN4CCCC4)[C@@H]3C2)cn1	-3.52	8.11	0.326	-5.24	-2.25	2.23	21	-5.79	5.41	15.4	-1.17
Cc1nnc(N2CCCC3(CN(Cc4ccc(C)s4)CCO3)C2)o1 (stereo unspecified)	0.137	5.48	-2.15	8.14	3.97	-5.19	13.1	-2.59	2.08	6.17	-3.69
CCOCC1CN(C(=O)N(C)C)Cc2nn(C)cc21 (stereo unspecified)	-3.04	8	-0.352	2.29	-0.579	-40.3	8.03	-8.7	1.04	10	-7.3
CN1CCOC(CNCc2coc(-c3cccs3)n2)C1 (stereo unspecified)	-2.66	22.8	-18.2	-13.1	5.38	3.42	8.27	12.8	8.37	21.5	-14.2
